Data reported in article PMC7826789 (International Journal of Molecular Sciences, 2021).

These compounds were tested on FLT3(D835H). Conditions: Compound Concentration (nM):1000.
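Also: KINOMEscan scanMAX binding as percent activity remaining versus control; lower means stronger binding.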

SMILES | Percent Control [%]
CCS(=O)(=O)c1ccc(OC)c(Nc2ncc(-c3cccc(F)c3)o2)c1 [GW621970X] | 0.6
CC1=C(C(=O)Nc2ccc3[nH]ncc3c2)C(c2ccc3ccccc3c2)CC(=O)N1 (stereo not drawn) [GSK270822A] | 94
COc1cc(C=NNc2ncnc3c2cnn3-c2ccccc2)ccc1O [GW513184X] | 12
Cl.O=C(O[C@H]1CN[C@H](C#Cc2cc3ncnc(Nc4ccc5c(cnn5Cc5ccccc5)c4)c3s2)C1)N1CCOCC1 [GSK200398A] | 96
O=C(Nc1n[nH]c2nc(-c3ccc(O)cc3)c(Br)cc12)C1CC1 [SB-725317] | 29
Cl.O=C(Nc1ccc(Oc2ccc3[nH]c(NC(=O)c4ccccc4)nc3c2)cc1)Nc1cc(C(F)(F)F)ccc1F [GW709042A] | 2.8
CCS(=O)(=O)c1ccc(OC)c(Nc2ncc(-c3cccc(OC)c3)o2)c1 [GW580509X] | 0.5
COc1ccccc1-c1cc(/C=C2\C(=O)Nc3ncc(Br)cc32)cc(Br)c1O [GW442130X] | 86
NS(=O)(=O)c1ccc(N/N=C2\C(=O)Nc3ccc(C(=O)NCCc4c[nH]cn4)cc32)cc1 [GW300660X] | 52
NS(=O)(=O)c1ccc(N/N=C2\C(=O)Nc3ccc(C(=O)NCc4ccncc4)cc32)cc1 [GW300657X] | 52
NS(=O)(=O)c1ccc(N/N=C2\C(=O)Nc3ccc(Cl)cc32)cc1 [GW280670X] | 83
Cl.O=S1CCN(Cc2ccc(-c3ccc4ncnc(Nc5ccc(OCc6ccccc6)c(F)c5)c4c3)o2)CC1 [GW576924A] | 100
NS(=O)(=O)c1ccc(N/N=C2\C(=O)Nc3ccc(-c4cnco4)cc32)cc1 [GW276655] | 43
COc1cccc(-c2c[nH]c3c(N/N=C/c4ccncc4)ncnc23)c1 [GW814408X] | 27

The compounds below were run on FLT3(D835V). Conditions: Compound Concentration (nM):1000.

SMILES | Percent Control [%]
CN(C)CCNC(=O)Nc1ccc(N(C)c2ccnc(Nc3ccc(CS(C)(=O)=O)cc3)n2)cc1.Cl [GW830900A] | 6.3
C/C(Nc1ccc(S(N)(=O)=O)cc1)=C1/C(=O)Nc2ccccc21 [GW335962X] | 0.3
Cc1cc(O)cc(C)c1/C=C/c1cncc(C(N)=O)c1 [GW435821X] | 31
COc1cc(C)c(N(C)C(=O)CN(C)C)cc1Nc1nc(Nc2cccc(F)c2C(N)=O)c2cc[nH]c2n1 [GSK2219385] | 76
COC(=O)Nc1nc2ccc(Oc3ccc(NC(=O)Nc4cc(C(F)(F)F)ccc4F)cc3)cc2s1.Cl [GW693917A] | 13
NS(=O)(=O)c1ccc(Nc2ncc(-c3ccccc3)o2)cc1 [GW572399X] | 8.5
CN(C)c1cc2c(Nc3ccc4c(cnn4Cc4ccccc4)c3)ncnc2cn1 [GW282974X] | 59
CCc1ccc(Oc2nccc(-c3c(-c4ccc(F)cc4)ncn3C3CCNCC3)n2)cc1 [SB-242719] | 100
Nc1ncnc2occ(-c3ccc(NC(=O)Nc4cc(C(F)(F)F)ccc4F)cc3)c12 [GW770249X] | 4.1
CN1CCN(C(=O)c2ccc(NC(=O)Nc3ccc(N(C)c4ccnc(Nc5ccc(CS(C)(=O)=O)cc5)n4)cc3)cc2)CC1.Cl [GW830263A] | 1.2
COc1cc2ncn(-c3cc(O[C@H](C)c4ccccc4Cl)c(C(N)=O)s3)c2cc1OC [GSK237701A] | 0
COc1ccc(COc2ccc(Cc3cnc(N)nc3N)cc2OC)cc1 [GW632580X] | 100
CCn1c(-c2nonc2N)nc2c(C#CC(C)(C)O)nc(OCCNC)cc21.Cl [GSK949675] | 83
COc1cc(/C=N/Nc2ncnc3[nH]ncc23)ccc1O [GW578748X] | 0.2
COc1cc(N2CCN(C(C)C)CC2)ccc1Nc1nc(Nc2ccc(F)cc2C(=O)NC[C@@H](O)CO)c2cc[nH]c2n1 [GSK1392956A] | 69
Cl.c1ccc(Cc2nc3ccc(Nc4ncnc5ccccc45)cc3[nH]2)cc1 [GR269666A] | 83
C[C@@H](Oc1cc(-n2cnc3ccc(OC4CCN(C)CC4)cc32)sc1C(N)=O)c1ccccc1Cl [GSK579289A] | 0
CC1=C(C(=O)Nc2ccc3[nH]ncc3c2)C(c2ccc(Cl)c(Cl)c2)CC(=O)N1 (stereo not drawn) [GSK299115A] | 75
COc1cccc(-n2ncc3c(N/N=C/c4ccncc4)ncnc32)c1 [GW784752X] | 4
